# Experimental data: the supplement of paper PMC10849652
# Targets with a hit are over-represented here; the source holds about 8,800 in all. About 0.5% of all pairs of compound and target were hits. A number with no mark means an inactive call.
# Assays:
# Test in all cases: log2 fold change, soluble protein after heating vs DMSO (PISA); higher = thermal stabilisation; K562 lysate, 10 uM; active = over 0.2 and 3.5 SD of the protein, either way, in both replicates (recomputed)
# [1] = compound: C#Cc1cccc(Nc2ncnc3cc(OCCOC)c(OCCOC)cc23)c1 [erlotinib]
# How it was run: (§1)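 To prepare the extract, K562 pellets were dounce-homogenised in PBS pH 7.4 with 1 mM MgCl2, giving crude material at 1 mg/mL protein. This was treated with 10 μM compound for 30 min, then heated in aliquots for 3 min over 48°C-58°C before pooling and addition of NP-40 to 0.5% at 4°C. Centrifugation at 21,000xg for 90 min left soluble protein in the supernatant, which TMTpro 16plex LC-MS/MS quantified with equalised channel sums. Results are log-two fold changes in thermal stability compared with solvent controls, from duplicates.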
# [2] = compound: C/C(=N\NC(=O)C1=CC(=CC=C1)S(=O)(=O)N2CCOCC2)/C3=C(C=CC(=C3)Cl)O
# How it was run: as §1
# [3] = compound: C1=CC(=CC=C1C2=NC3=C(N2)C=C(C=C3)C(=O)N)OC4=CC=C(C=C4)Cl
# How it was run: as §1
# [4] = compound: C1=CC2=C(C=CC(=C2)/C=C\3/C(=O)NC(=NCC4=CC=CS4)S3)N=C1
# How it was run: as §1
# [5] = compound: C1=CC2=NC=CN=C2C=C1/C=C/3\C(=O)NC(=O)S3
# How it was run: as §1
# [6] = compound: C1=CC=C(C=C1)C2=NC(=C(N2)C3=CC=NC=C3)C4=CC(=C(C=C4)Cl)O
# How it was run: as §1
# [7] = compound: C1=CC=C2C(=C1)C3=NNC4=CC=CC(=C43)C2=O
# How it was run: as §1
# [8] = compound: C1CCN(C1)C(=O)NC2=CC=CC(=C2)NC3=NC=C(C(=N3)NCCC4=CN=CN4)Br
# How it was run: as §1
# [9] = compound: C1CN(CCC1(CC2=CC=C(C=C2)Cl)N)C3=NC=NC4=C3C=CN4
# How it was run: as §1
# [10] = compound: C1COCCN1CCN2C3=CC=CC=C3N=C2NC(=O)C4=CC(=CC=C4)[N+](=O)[O-] [IRAK-1-4 Inhibitor I]
# How it was run: as §1
# [11] = compound: C=CC(=O)N1CCC[C@@H](n2nc(-c3ccc(Oc4ccccc4)cc3)c3c(N)ncnc32)C1 [ibrutinib]
# How it was run: as §1
# [12] = compound: CC(=O)c1cnc2ccc(-c3cc(Cl)c(O)c(Cl)c3)nc2c1N[C@H]1CC[C@H](CN(C)C)CC1
# How it was run: as §1
# [13] = compound: CC(C)(C)Cn1c(N)nc2ccc(-c3[nH]c(C(C)(C)C)nc3-c3ccc(F)cc3)nc21 [ralimetinib]
# How it was run: as §1
# [14] = compound: CC(C)(O)CC(=O)NCCn1ccc2ncnc(Nc3ccc(Oc4cccc(C(F)(F)F)c4)c(Cl)c3)c21
# How it was run: as §1
# [15] = compound: CC(C)C1=C2N=C(C=C(N2N=C1)NCC3=CC=CC=C3)NCCCCCCN
# How it was run: as §1
# [16] = compound: CC1=C(C(CC(=O)N1)C2=CC=C(C=C2)C(F)(F)F)C(=O)NC3=C(C=C4C(=C3)C=NN4)F
# How it was run: as §1
# [17] = compound: CC1=C(C2=C(C=C1)C(=O)C3=CC=CC=C3N2CCCN)C
# How it was run: as §1
# [18] = compound: CC1=C(C=C(C=C1)NC(=O)C2=CC(=CC=C2)C(C)(C)C#N)NC3=CC4=C(C=C3)N=CN(C4=O)C
# How it was run: as §1
# [19] = compound: CC1=C(C=C(C=C1)NC(=O)C2=CC(=CC=C2)N(C)C)NC(=O)C3=CC=C(C=C3)O
# How it was run: as §1
# [20] = compound: CC1=CC=C(C=C1)SC2=C3C=C(SC3=CN=C2)C(=O)N
# How it was run: as §1
# UniProt P15559, sequence (P15559 whole entry, looked up): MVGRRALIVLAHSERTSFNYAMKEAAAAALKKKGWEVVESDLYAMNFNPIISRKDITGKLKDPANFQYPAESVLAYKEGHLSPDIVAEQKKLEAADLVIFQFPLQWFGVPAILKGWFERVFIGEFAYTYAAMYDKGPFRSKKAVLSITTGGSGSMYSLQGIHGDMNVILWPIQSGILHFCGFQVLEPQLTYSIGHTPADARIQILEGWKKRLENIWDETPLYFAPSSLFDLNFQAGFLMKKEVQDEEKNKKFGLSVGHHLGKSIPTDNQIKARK
# UniProt Q9NZJ9, sequence (Q9NZJ9 whole entry, looked up): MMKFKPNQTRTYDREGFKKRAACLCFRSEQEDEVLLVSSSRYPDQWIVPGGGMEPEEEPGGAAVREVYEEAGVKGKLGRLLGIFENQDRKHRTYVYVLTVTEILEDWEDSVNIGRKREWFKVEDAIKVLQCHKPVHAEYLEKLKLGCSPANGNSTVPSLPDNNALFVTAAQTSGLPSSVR
# UniProt Q9BV86, sequence (Q9BV86 whole entry, looked up): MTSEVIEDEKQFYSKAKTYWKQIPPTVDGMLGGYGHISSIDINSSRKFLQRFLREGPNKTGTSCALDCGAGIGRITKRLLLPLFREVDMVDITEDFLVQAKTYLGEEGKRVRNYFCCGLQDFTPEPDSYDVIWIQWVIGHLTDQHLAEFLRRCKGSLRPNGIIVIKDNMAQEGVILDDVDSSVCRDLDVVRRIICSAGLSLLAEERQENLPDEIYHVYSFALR
# UniProt Q6ZNJ1, sequence (Q6ZNJ1 whole entry, looked up): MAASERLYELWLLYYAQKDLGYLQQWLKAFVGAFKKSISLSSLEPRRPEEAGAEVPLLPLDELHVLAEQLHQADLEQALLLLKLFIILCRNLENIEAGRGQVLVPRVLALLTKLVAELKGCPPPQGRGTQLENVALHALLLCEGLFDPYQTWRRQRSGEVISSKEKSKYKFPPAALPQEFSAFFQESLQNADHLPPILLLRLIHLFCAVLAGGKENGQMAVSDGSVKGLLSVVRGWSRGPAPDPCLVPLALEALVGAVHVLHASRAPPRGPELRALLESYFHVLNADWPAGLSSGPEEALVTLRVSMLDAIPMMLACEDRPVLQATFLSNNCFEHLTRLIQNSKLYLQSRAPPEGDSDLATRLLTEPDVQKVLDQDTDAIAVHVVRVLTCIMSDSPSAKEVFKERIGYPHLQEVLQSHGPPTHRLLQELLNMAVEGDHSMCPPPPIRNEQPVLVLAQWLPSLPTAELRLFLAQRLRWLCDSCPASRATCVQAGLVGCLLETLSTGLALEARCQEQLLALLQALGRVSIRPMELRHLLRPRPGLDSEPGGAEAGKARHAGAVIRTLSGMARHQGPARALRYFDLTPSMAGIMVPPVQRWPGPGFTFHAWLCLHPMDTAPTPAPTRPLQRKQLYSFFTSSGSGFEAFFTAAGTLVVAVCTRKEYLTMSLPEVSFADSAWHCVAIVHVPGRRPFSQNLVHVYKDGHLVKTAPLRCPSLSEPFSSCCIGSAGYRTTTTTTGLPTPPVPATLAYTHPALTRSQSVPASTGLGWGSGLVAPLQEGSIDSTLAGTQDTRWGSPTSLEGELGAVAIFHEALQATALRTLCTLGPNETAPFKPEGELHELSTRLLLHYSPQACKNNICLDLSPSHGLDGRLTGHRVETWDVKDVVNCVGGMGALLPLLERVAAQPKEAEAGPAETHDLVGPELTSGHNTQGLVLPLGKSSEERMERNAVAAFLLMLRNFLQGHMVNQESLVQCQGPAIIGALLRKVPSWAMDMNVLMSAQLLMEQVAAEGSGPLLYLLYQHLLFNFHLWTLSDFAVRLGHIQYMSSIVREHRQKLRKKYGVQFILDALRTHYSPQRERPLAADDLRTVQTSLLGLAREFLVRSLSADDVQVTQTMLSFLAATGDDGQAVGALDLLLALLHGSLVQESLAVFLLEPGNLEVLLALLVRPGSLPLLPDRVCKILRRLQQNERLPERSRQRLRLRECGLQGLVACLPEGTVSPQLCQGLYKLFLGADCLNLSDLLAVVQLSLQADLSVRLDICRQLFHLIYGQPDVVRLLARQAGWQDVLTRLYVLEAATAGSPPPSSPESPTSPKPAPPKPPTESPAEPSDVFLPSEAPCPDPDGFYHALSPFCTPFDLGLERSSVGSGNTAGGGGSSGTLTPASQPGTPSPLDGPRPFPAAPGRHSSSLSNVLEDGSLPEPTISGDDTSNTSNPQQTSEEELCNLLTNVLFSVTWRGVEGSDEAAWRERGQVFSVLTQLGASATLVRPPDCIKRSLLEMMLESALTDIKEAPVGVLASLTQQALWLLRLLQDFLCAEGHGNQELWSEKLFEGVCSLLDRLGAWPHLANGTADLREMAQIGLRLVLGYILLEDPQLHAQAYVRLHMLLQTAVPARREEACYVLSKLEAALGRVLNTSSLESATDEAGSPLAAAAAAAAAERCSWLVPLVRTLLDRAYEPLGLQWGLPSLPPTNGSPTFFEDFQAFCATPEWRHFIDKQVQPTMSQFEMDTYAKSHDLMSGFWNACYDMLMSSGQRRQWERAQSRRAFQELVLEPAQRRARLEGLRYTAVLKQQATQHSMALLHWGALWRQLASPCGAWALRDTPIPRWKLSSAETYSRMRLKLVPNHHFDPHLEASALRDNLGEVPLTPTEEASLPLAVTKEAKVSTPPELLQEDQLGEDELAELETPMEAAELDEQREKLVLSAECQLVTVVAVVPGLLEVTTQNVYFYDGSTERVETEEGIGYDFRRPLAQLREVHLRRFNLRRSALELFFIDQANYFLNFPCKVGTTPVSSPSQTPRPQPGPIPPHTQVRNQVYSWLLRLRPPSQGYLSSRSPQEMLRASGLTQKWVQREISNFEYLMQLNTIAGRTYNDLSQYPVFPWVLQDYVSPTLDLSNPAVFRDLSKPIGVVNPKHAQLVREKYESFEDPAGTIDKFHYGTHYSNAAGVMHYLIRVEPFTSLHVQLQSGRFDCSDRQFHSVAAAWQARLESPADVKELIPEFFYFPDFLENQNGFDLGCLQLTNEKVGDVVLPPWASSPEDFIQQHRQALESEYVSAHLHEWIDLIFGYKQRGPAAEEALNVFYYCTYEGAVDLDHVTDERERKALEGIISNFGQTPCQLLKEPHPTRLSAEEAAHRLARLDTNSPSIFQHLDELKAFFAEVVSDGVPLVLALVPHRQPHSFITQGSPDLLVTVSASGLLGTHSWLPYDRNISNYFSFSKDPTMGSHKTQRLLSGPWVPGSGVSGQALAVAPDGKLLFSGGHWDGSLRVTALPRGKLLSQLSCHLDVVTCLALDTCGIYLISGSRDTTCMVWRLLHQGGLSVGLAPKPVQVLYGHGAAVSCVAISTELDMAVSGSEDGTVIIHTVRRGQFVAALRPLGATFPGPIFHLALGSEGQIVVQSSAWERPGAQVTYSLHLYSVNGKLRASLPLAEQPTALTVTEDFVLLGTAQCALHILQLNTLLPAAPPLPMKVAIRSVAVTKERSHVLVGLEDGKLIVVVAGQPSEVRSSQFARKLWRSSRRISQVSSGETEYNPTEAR
# UniProt Q9ULX3, sequence (Q9ULX3 whole entry, looked up): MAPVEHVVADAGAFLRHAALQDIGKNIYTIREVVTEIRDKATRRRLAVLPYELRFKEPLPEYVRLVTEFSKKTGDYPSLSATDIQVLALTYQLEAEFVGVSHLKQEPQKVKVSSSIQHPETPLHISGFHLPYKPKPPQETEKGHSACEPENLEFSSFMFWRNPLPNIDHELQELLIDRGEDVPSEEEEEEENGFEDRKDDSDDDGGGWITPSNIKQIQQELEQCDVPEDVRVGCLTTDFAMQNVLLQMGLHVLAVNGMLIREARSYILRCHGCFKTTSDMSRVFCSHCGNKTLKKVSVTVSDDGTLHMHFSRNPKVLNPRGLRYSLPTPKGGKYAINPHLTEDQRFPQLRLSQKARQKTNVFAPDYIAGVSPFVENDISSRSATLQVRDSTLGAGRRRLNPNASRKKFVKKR
# UniProt Q15653, sequence (Q15653 whole entry, looked up): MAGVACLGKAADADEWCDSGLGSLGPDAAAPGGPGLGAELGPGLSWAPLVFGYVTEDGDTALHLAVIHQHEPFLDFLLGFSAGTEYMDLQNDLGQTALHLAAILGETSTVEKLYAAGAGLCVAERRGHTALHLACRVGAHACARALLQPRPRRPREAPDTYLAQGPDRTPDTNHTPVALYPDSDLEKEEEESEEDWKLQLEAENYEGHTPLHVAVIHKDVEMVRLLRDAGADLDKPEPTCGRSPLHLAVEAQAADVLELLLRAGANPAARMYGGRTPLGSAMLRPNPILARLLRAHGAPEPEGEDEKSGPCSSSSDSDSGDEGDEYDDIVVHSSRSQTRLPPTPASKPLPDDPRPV
# UniProt Q9Y639, sequence (Q9Y639 whole entry, looked up): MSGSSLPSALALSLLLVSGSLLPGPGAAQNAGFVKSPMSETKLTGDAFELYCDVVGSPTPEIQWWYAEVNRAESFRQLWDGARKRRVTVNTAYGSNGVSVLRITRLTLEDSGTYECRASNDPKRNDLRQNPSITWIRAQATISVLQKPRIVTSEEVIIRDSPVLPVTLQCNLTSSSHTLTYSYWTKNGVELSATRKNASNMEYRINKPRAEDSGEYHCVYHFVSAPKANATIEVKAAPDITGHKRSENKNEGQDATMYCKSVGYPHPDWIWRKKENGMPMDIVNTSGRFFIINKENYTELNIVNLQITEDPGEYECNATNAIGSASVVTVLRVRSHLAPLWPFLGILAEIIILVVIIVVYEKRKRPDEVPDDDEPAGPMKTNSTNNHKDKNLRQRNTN
# UniProt O75607, sequence (O75607 whole entry, looked up): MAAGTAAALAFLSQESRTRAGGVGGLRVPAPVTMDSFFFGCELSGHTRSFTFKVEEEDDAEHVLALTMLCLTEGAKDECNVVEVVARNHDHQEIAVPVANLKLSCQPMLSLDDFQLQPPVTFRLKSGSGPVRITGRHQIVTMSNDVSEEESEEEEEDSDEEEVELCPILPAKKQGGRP
Target,log2 fold change [1],log2 fold change [2],log2 fold change [3],log2 fold change [4],log2 fold change [5],log2 fold change [6],log2 fold change [7],log2 fold change [8],log2 fold change [9],log2 fold change [10],log2 fold change [11],log2 fold change [12],log2 fold change [13],log2 fold change [14],log2 fold change [15],log2 fold change [16],log2 fold change [17],log2 fold change [18],log2 fold change [19],log2 fold change [20]
NBEAL2 (UniProt Q6ZNJ1),0.032,0.011,-0.031,0.038,0.017,-0.004,-0.032,-0.012,0.024,-0.01,-0.048,0.011,0.023,-0.047,0.003,0.036,-0.011,0.047,0.06,-0.013
NFKBIB (UniProt Q15653),0.113,-0.135,0,0.03,0.025,-0.026,0.06,0.016,-0.008,0.052,-0.034,-0.037,0.048,-0.008,-0.029,-0.012,0,0.033,0.06,-0.037
NOB1 (UniProt Q9ULX3),0.011,-0.028,0.012,-0.016,-0.02,0.023,-0.016,-0.016,-0.027,0.011,-0.005,0.018,-0.028,0.014,0.013,-0.001,-0.046,0.03,0.019,0.004
NUMBL (UniProt Q9Y6R0),0.031,0.028,0.175,-0.244,-0.025,-0.007,-0.038,-0.095,-0.045,-0.084,0.047,-0.023,-0.009,0.028,0.07,0.071,-0.081,0.076,0.058,-0.008
NDC1 (UniProt Q9BTX1),-0.002,0.015,0.026,0.047,0.031,-0.005,-0.077,0.013,0.024,0.026,0.009,-0.02,0.007,-0.012,-0.013,-0.009,-0.031,0.032,0.007,0.072
NUDT4 (UniProt Q9NZJ9),-0.043,0.233,-0.022,0.07,-0.055,-0.009,0.039,0.059,0.026,-0.026,0.091,0.022,0.074,0.067,-0.012,0.017,0.003,-0.105,-0.014,0.058
NOC2L (UniProt Q9Y3T9),-0.036,-0.013,-0.018,-0.029,0.027,0.031,0.077,-0.009,-0.004,-0.046,-0.047,0.015,0.047,-0.005,0.026,0.014,-0.074,-0.02,0.021,0.014
NUDT5 (UniProt Q9UKK9),-0.013,-0.051,0.046,0.027,-0.001,-0.002,-0.023,-0.026,0.014,0.005,0.059,-0.008,-0.047,-0.05,-0.047,-0.007,-0.002,0.006,-0.014,-0.042
NPTN (UniProt Q9Y639),-0.047,-0.02,-0.056,-0.421 (active),0.008,0.048,0.17,-0.003,0.007,0.064,0.069,0.026,0.042,-0.009,0.007,-0.02,-0.015,0.038,0.004,-0.046
MYCBP2 (UniProt O75592),0.01,0,0.031,0.008,-0.008,0.031,-0.023,0.004,0.03,0.022,0.014,-0.027,0.033,-0.085,0.014,0.016,-0.028,0.028,0.036,-0.033
NTMT1 (UniProt Q9BV86),0.002,0.031,0.02,0.055,-0.001,-0.002,0.014,0.021,0.042,-0.033,-0.025,0.022,-0.025,-0.018,0,-0.005,-0.01,-0.008,0.047,0.01
MTA1 (UniProt Q13330),0.006,0,0.013,0.017,-0.036,0,-0.035,0.002,-0.008,0.015,-0.018,-0.025,0.001,0.006,-0.007,-0.004,0,-0.008,0.034,-0.018
NPM3 (UniProt O75607),0.023,-0.047,0.034,0.019,-0.059,-0.013,0.025,-0.004,0.053,-0.028,0.038,0.03,0.029,-0.077,0.018,0.048,-0.03,0.069,0.018,-0.037
NQO1 (UniProt P15559),-0.033,0.081,0.055,-0.08,-0.02,-0.022,-0.192,0.005,0.006,-0.017,0.009,-0.003,0.033,0.081,-0.009,0.001,0.159,0.038,-0.025,0.067
MRPS12 (UniProt O15235),-0.015,-0.058,0,-0.044,-0.016,0.019,-0.251,-0.004,-0.127,0.043,-0.003,-0.008,0.011,-0.067,0.007,-0.004,-0.138,0.003,-0.028,-0.02
MRPL53 (UniProt Q96EL3),-0.036,-0.103,0.042,0.014,-0.004,-0.015,-0.049,-0.07,0.096,0.026,0.041,-0.018,0.062,-0.047,0.016,-0.047,0.011,0.042,0.044,0.011
